The values that follow come from PubChem BioAssay (Tox21).

Values joined by “and” are separate entries in the source; they are usually repeats but may differ in a detail not shown here. Equal entries are not always repeated. Records with an inconclusive call do not appear. Where a call stands in place of a potency, no number is given. Some structures have more than one record in an assay (separate samples or runs), and their calls can disagree. Active and inactive are the calls of the source. The call rests on the fitted dose curve; in most records, active means well fitted curve in the direction sought with a large enough effect in the repeat runs; inconclusive means weak or mixed curves; inactive means no such curve, though single readings can be large; an effect the other way counts as inactive or inconclusive.
Potency means the concentration at half of the fitted maximal effect.

Sequence of Aryl hydrocarbon receptor (Homo sapiens) (P35869 whole entry, looked up): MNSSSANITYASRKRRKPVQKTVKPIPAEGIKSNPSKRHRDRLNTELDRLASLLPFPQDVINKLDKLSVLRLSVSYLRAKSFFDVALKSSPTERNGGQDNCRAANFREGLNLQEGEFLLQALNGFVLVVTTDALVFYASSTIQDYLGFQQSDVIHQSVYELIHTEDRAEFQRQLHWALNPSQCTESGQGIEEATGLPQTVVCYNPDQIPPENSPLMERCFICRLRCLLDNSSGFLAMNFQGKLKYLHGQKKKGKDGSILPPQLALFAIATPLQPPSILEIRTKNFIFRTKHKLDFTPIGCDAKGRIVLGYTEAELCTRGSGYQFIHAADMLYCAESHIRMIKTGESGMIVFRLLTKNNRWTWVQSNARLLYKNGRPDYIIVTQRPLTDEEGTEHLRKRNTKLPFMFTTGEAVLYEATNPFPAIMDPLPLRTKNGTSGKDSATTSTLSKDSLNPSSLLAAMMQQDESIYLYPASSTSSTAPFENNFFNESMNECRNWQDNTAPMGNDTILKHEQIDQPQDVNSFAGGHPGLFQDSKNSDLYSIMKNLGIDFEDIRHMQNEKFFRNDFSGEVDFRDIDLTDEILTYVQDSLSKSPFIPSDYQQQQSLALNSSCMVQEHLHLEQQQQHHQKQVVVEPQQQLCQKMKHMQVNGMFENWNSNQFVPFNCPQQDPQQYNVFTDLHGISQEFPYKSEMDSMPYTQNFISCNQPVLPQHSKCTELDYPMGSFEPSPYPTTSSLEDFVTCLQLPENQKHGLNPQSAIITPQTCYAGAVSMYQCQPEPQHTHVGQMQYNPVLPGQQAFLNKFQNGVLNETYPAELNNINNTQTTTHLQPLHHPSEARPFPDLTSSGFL

System in the first assay: not listed separately
In words: qHTS assay to identify aromatase inhibitors - cell viability counter screen (AID 743084).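 Further: cells stimulated with testosterone during compound exposure; nearly all actives have a fitted effect of over 55% in size.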 To be noted: MCF-7 aro ERE viability, CellTiter-Fluor, 24 h; series mostly up to 70.3 µM. A general note: qHTS replaces the single test concentration by a dilution series.
Regarding `NS(=O)(=O)c1cc(C(=O)O)c(NCc2ccco2)cc1Cl`, the Potency entry was “inactive”.

Regarding `CC(C)(Oc1ccc(C2CC2(Cl)Cl)cc1)C(=O)O` (stereo not given), the Potency result was “inactive”.

Take `O=C(O)c1cc(N=Nc2ccc(S(=O)(=O)Nc3ccccn3)cc2)ccc1O`: the Potency is 34.5 µM (active) and 30.6 µM (active).

For the molecule `O=C(O)c1cccc([N+](=O)[O-])c1`, the Potency result was “inactive”.

Take `CC(=O)NS(=O)(=O)c1ccc(N)cc1`: the Potency entry was “inactive”.

As for `C1N2CN3CN1CN(C2)C3`, the Potency result was “inactive”.

As to `CCCNC(=O)NS(=O)(=O)c1ccc(Cl)cc1`, the Potency result was “inactive”.

On to `Nc1ccc(C(=O)O)cc1`, for which the Potency result is “inactive”.

Regarding `CNC[C@H](O)c1cccc(O)c1`, the Potency entry is “inactive”.

`CC1(C)[C@@H]2CC[C@@]1(C)C(=O)C2`: the Potency entry was “inactive”.

As to `O=NO`, the Potency entry is “inactive”.

For `O=C1CN(/N=C/c2ccc([N+](=O)[O-])o2)C(=O)N1`, the Potency is 30.5 µM (active).

Consider `Cn1c(=O)c2[nH]cnc2n(C)c1=O`, for which the Potency entry is “inactive”.

Consider `CCCCOC(=O)CC(CC(=O)OCCCC)(OC(C)=O)C(=O)OCCCC`, for which the Potency result is “inactive”.

`OC(Cn1cncn1)(Cn1cncn1)c1ccc(F)cc1F`: the Potency entry is “inactive”.

In the case of `O=S(=O)(O)NC1CCCCC1`, the Potency result was “inactive”.

Consider `CC(O)C(=O)O` (stereo not given), for which the Potency entry is “inactive”.

For the molecule `O=c1cc[nH]c(=S)[nH]1`, the Potency result was “inactive”.

Regarding `Oc1ccc(/C=C/c2cc(O)cc(O)c2)cc1`, the Potency result was “inactive”.

In the case of `Cn1cc[nH]c1=S`, the Potency entry is “inactive”.

As for `C/C=C/c1ccc(OC)cc1`, the Potency result is “inactive”.

With `CCCC(O)C(CC)CO` (stereo not given), the Potency entry was “inactive”.

Turning to `CCCCC1C(=O)N(c2ccccc2)N(c2ccccc2)C1=O`, the Potency result is “inactive”.

For the molecule `O=C(c1ccccc1)C(O)c1ccccc1` (stereo not given), the Potency entry is “inactive”.

In the case of `Nc1ccn([C@H]2CC[C@@H](CO)O2)c(=O)n1`, the Potency entry is “inactive”.

For `NC(N)=O`, the Potency entry was “inactive”.

Consider `Cc1ccc(C)c(OCCCC(C)(C)C(=O)O)c1`, for which the Potency result was “inactive”.

Consider `O=C(O)CCCCC(=O)O`, for which the Potency entry was “inactive”.

For `CC(O)CN(CCN(CC(C)O)CC(C)O)CC(C)O` (stereo not given), the Potency entry was “inactive”.

For `C[C@]12C=CC(=O)C=C1CC[C@@H]1[C@@H]2[C@@H](O)C[C@@]2(C)[C@H]1CC[C@]2(O)C(=O)CO`, the Potency entry was “inactive”.

Regarding `N=C(N)c1ccc(OCCCCCOc2ccc(C(=N)N)cc2)cc1`, the Potency entry is “inactive”.

With `COc1ccc2[nH]cc(CCNC(C)=O)c2c1`, the Potency result is “inactive”.

Turning to `CC(=O)OCC(COC(C)=O)OC(C)=O`, the Potency result is “inactive”.

With `O=C(c1ccccc1)c1ccccc1`, the Potency result was “inactive”.

With `O=C(O)c1cccnc1`, the Potency entry is “inactive”.

The target of the next assay is Aryl hydrocarbon receptor (Homo sapiens) (UniProt P35869). Description: qHTS assay to identify small molecule that activate the aryl hydrocarbon receptor (AhR) signaling pathway (AID 743085). Further: nearly all actives have a fitted effect of over 15% in size. Particulars: HepG2 AhR-luc (HG2L7.5c1), luciferase, 24 h; series mostly up to 70.3 µM. In short, it runs like this:
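A multiplexed format paired cell viability (CellTiter-Fluor fluorescence) with AhR-dependent luciferase output (ONE-Glo luminescence) in the same wells of HepG2 DRE-luc cells after 24 h compound exposure at 37C.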
`CC(C)(Oc1ccc(C2CC2(Cl)Cl)cc1)C(=O)O` (stereo not given): the Potency entry is “inactive”.

Turning to `O=C(O)c1cc(N=Nc2ccc(S(=O)(=O)Nc3ccccn3)cc2)ccc1O`, the Potency result was “inactive”.

As for `O=C(O)c1cccc([N+](=O)[O-])c1`, the Potency result was “inactive”.

For `CC(=O)NS(=O)(=O)c1ccc(N)cc1`, the Potency entry is “inactive”.

In the case of `C1N2CN3CN1CN(C2)C3`, the Potency entry was “inactive”.

Consider `CCCNC(=O)NS(=O)(=O)c1ccc(Cl)cc1`, for which the Potency result is “inactive”.

As to `Nc1ccc(C(=O)O)cc1`, the Potency result was “inactive”.

Regarding `CNC[C@H](O)c1cccc(O)c1`, the Potency result is “inactive”.

In the case of `CC1(C)[C@@H]2CC[C@@]1(C)C(=O)C2`, the Potency entry was “inactive”.

Consider `O=NO`, for which the Potency result was “inactive”.

For the molecule `O=C1CN(/N=C/c2ccc([N+](=O)[O-])o2)C(=O)N1`, the Potency result is “inactive”.

On to `Cn1c(=O)c2[nH]cnc2n(C)c1=O`, for which the Potency entry is “inactive”.

On to `CCCCOC(=O)CC(CC(=O)OCCCC)(OC(C)=O)C(=O)OCCCC`, for which the Potency entry is “inactive”.

For `O=S(=O)(O)NC1CCCCC1`, the Potency result was “inactive”.

For `CC(O)C(=O)O` (stereo not given), the Potency entry was “inactive”.

As for `O=c1cc[nH]c(=S)[nH]1`, the Potency result is “inactive”.

In the case of `Oc1ccc(/C=C/c2cc(O)cc(O)c2)cc1`, the Potency was 5.07 µM (active) and inactive.

Take `C/C=C/c1ccc(OC)cc1`: the Potency entry was “inactive”.

For the molecule `CCCC(O)C(CC)CO` (stereo not given), the Potency entry was “inactive”.

As for `CCCCC1C(=O)N(c2ccccc2)N(c2ccccc2)C1=O`, the Potency result is “inactive”.

As to `O=C(c1ccccc1)C(O)c1ccccc1` (stereo not given), the Potency result was “inactive”.

For the molecule `Cc1ccc(C)c(OCCCC(C)(C)C(=O)O)c1`, the Potency result was “inactive and 48.9 µM (active)”.

Regarding `O=C(O)CCCCC(=O)O`, the Potency entry was “inactive”.

Regarding `CC(O)CN(CCN(CC(C)O)CC(C)O)CC(C)O` (stereo not given), the Potency entry is “inactive”.

For the molecule `C[C@]12C=CC(=O)C=C1CC[C@@H]1[C@@H]2[C@@H](O)C[C@@]2(C)[C@H]1CC[C@]2(O)C(=O)CO`, the Potency result is “inactive”.

With `COc1ccc2[nH]cc(CCNC(C)=O)c2c1`, the Potency result was “inactive”.

In the case of `CC(=O)OCC(COC(C)=O)OC(C)=O`, the Potency entry is “inactive and 67.7 µM (active)”.

Regarding `O=C(c1ccccc1)c1ccccc1`, the Potency result is “inactive”.

For the molecule `O=C(O)c1cccnc1`, the Potency result was “inactive”.

System in another assay: not listed separately
Description: qHTS assay to identify small molecule that activate the aryl hydrocarbon receptor (AhR) signaling pathway - cell viability counter screen (AID 743086). Further: nearly all actives have a fitted effect of over 45% in size. Particulars: HepG2-AhR-luc viability, CellTiter-Fluor, 24 h; series mostly up to 70.3 µM. Put shortly:
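HepG2-AhR-luc (HG2L7.5c1) cells, 4000/well, treated 24 h at 37 C with compound; viability measured as CellTiter-Fluor fluorescence after 30 min in the same wells as the luciferase read.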
`NS(=O)(=O)c1cc(C(=O)O)c(NCc2ccco2)cc1Cl`: the Potency result is “inactive”.

Regarding `CC(C)(Oc1ccc(C2CC2(Cl)Cl)cc1)C(=O)O` (stereo not given), the Potency result was “inactive”.

As for `O=C(O)c1cc(N=Nc2ccc(S(=O)(=O)Nc3ccccn3)cc2)ccc1O`, the Potency entry was “inactive and 27.4 µM (active) and 30.6 µM (active)”.

Take `O=C(O)c1cccc([N+](=O)[O-])c1`: the Potency result is “inactive”.

Turning to `CC(=O)NS(=O)(=O)c1ccc(N)cc1`, the Potency entry is “inactive”.

As to `C1N2CN3CN1CN(C2)C3`, the Potency entry was “inactive”.

Regarding `CCCNC(=O)NS(=O)(=O)c1ccc(Cl)cc1`, the Potency entry was “inactive”.

As to `Nc1ccc(C(=O)O)cc1`, the Potency result was “inactive”.

Consider `CNC[C@H](O)c1cccc(O)c1`, for which the Potency entry was “inactive”.

Consider `CC1(C)[C@@H]2CC[C@@]1(C)C(=O)C2`, for which the Potency result was “inactive”.

`O=NO`: the Potency entry is “inactive”.

Regarding `O=C1CN(/N=C/c2ccc([N+](=O)[O-])o2)C(=O)N1`, the Potency is 30.5 µM (active) and 48.6 µM (active).

`Cn1c(=O)c2[nH]cnc2n(C)c1=O`: the Potency entry was “inactive”.

`CCCCOC(=O)CC(CC(=O)OCCCC)(OC(C)=O)C(=O)OCCCC`: the Potency result was “inactive”.

In the case of `OC(Cn1cncn1)(Cn1cncn1)c1ccc(F)cc1F`, the Potency entry was “inactive”.

For the molecule `O=S(=O)(O)NC1CCCCC1`, the Potency result was “inactive”.

Regarding `CC(O)C(=O)O` (stereo not given), the Potency entry was “inactive”.

With `O=c1cc[nH]c(=S)[nH]1`, the Potency entry was “inactive”.

Take `Oc1ccc(/C=C/c2cc(O)cc(O)c2)cc1`: the Potency entry was “inactive”.

As for `Cn1cc[nH]c1=S`, the Potency entry is “inactive”.

`C/C=C/c1ccc(OC)cc1`: the Potency result is “inactive”.

Turning to `CCCC(O)C(CC)CO` (stereo not given), the Potency result was “inactive”.

For the molecule `CCCCC1C(=O)N(c2ccccc2)N(c2ccccc2)C1=O`, the Potency result was “inactive”.

For `O=C(c1ccccc1)C(O)c1ccccc1` (stereo not given), the Potency entry was “inactive”.

For the molecule `Nc1ccn([C@H]2CC[C@@H](CO)O2)c(=O)n1`, the Potency result is “inactive”.

Take `NC(N)=O`: the Potency result was “inactive”.

`Cc1ccc(C)c(OCCCC(C)(C)C(=O)O)c1`: the Potency entry is “inactive”.

Consider `O=C(O)CCCCC(=O)O`, for which the Potency entry is “inactive”.

For the molecule `CC(O)CN(CCN(CC(C)O)CC(C)O)CC(C)O` (stereo not given), the Potency entry is “inactive”.

As for `COc1c2occc2cc2ccc(=O)oc12`, the Potency result is “inactive”.

Consider `C[C@]12C=CC(=O)C=C1CC[C@@H]1[C@@H]2[C@@H](O)C[C@@]2(C)[C@H]1CC[C@]2(O)C(=O)CO`, for which the Potency result is “inactive”.

As to `N=C(N)c1ccc(OCCCCCOc2ccc(C(=N)N)cc2)cc1`, the Potency result is “inactive”.

On to `COc1ccc2[nH]cc(CCNC(C)=O)c2c1`, for which the Potency entry is “inactive”.

Consider `CC(=O)OCC(COC(C)=O)OC(C)=O`, for which the Potency entry was “inactive”.

On to `O=C(c1ccccc1)c1ccccc1`, for which the Potency entry was “inactive”.

In the case of `O=C(O)c1cccnc1`, the Potency entry is “inactive”.
